Measurements: the supplement of paper PMC10849652
Of roughly 7,900 targets only a part is listed; those with a hit were picked by preference. About 0.6% of all pairs of compound and target were hits.

Assays:
Assay in all cases: log2 fold change, soluble protein after heating vs DMSO (PISA); higher = thermal stabilisation; K562 cells, 10 uM, 30 min; active = over 0.2 and 3.5 SD of the protein, either way, in both replicates (recomputed)
[1] = compound: CS(=O)(=O)c1ccc(-c2cnc(N)c(C(=O)Nc3ccccc3)n2)cc1
How it was run: (§1)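 Values are thermal stability changes relative to control samples and are taken from duplicates. They are stated as log2 fold changes. Before quantification by TMTpro 16plex LC-MS/MS with equalised channel sums, K562 cells at 2×10^6 cells/mL were treated with 10 μM compound for 30 min, heated in aliquots for 3 min across 48°C-58°C, pooled, extracted in PBS with 0.5% NP-40 at 4°C, and centrifuged at 21,000xg for 90 min to give the soluble supernatant.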

[2] = compound: C[C@@H](Oc1cc(-c2cnn(C3CCNCC3)c2)cnc1N)c1c(Cl)ccc(F)c1Cl [crizotinib]
How it was run: as §1

[3] = compound: C[C@@H]1COCCN1C2=NC(=NC(=C2)C3(CC3)S(=O)(=O)C)C4=C5C=CNC5=CC=C4
How it was run: as §1

[4] = compound: C[C@H](C1=CC=C(C=C1)C(=O)NC2=C3C=CNC3=NC=C2)N
How it was run: as §1

[5] = compound: C[C@H](Nc1ncnc2nc[nH]c12)c1cc2cccc(Cl)c2c(=O)n1-c1ccccc1 [duvelisib]
How it was run: as §1

[6] = compound: Cc1cc(Nc2cc(CN3CCOCC3)c3nc(C)c(Cc4ccc(Cl)cc4F)n3n2)n[nH]1 [gandotinib]
How it was run: as §1

[7] = compound: Cc1cc(Nc2cc(N3CCN(C)CC3)nc(Sc3ccc(NC(=O)C4CC4)cc3)n2)n[nH]1 [tozasertib]
How it was run: as §1

[8] = compound: Cc1cc(SCc2sc(-c3ccc(C(F)(F)F)cc3)nc2C)ccc1OCC(=O)O
How it was run: as §1

[9] = compound: Cc1ccc(-n2nc(C(C)(C)C)cc2NC(=O)Nc2ccc(OCCN3CCOCC3)c3ccccc23)cc1 [doramapimod]
How it was run: as §1

[10] = compound: Cc1ccc(C(=O)N(CCCN)[C@@H](c2nc3cc(Cl)ccc3c(=O)n2Cc2ccccc2)C(C)C)cc1 [ispinesib]
How it was run: as §1

[11] = compound: Cc1ccc(NC(=O)c2ccc(CN3CC[C@H](N(C)C)C3)c(C(F)(F)F)c2)cc1Nc1nccc(-c2cncnc2)n1 [bafetinib]
How it was run: as §1

[12] = compound: Cc1cccc(CC(=O)N2CCc3c2ccc(-c2cn(C)c4ncnc(N)c24)c3F)n1
How it was run: as §1

[13] = compound: Cc1cn(-c2cc(NC(=O)c3ccc(C)c(Nc4nccc(-c5cccnc5)n4)c3)cc(C(F)(F)F)c2)cn1 [nilotinib]
How it was run: as §1

[14] = compound: Cc1nc(Nc2n[nH]c3c2CN(C(=O)N[C@H](CN(C)C)c2ccccc2)C3(C)C)c2sccc2n1
How it was run: as §1

[15] = compound: Cc1nc(Nc2ncc(C(=O)Nc3c(C)cccc3Cl)s2)cc(N2CCN(CCO)CC2)n1 [dasatinib]
How it was run: as §1

[16] = compound: Cc1ncc(-c2ccnc(Nc3ccc(S(C)(=O)=O)cc3)n2)n1C(C)C
How it was run: as §1

[17] = compound: Cn1cc(-c2ccc3c(c2)CCN3C(=O)Cc2cccc(C(F)(F)F)c2)c2c(N)ncnc21
How it was run: as §1

[18] = compound: Cn1cc(-c2ccc3nnc(C(F)(F)c4ccc5ncccc5c4)n3n2)cn1
How it was run: as §1

[19] = compound: Cn1cncc1[C@@](N)(c1ccc(Cl)cc1)c1ccc2c(c1)c(-c1cccc(Cl)c1)cc(=O)n2C [tipifarnib]
How it was run: as §1

[20] = compound: FC(F)(F)c1ccc(/C=C/c2nc(COc3ccc(CCCCn4ccnn4)cc3)co2)cc1 [mubritinib]
How it was run: as §1

Measured: log2 fold change

PLBD1 (UniProt Q6P4A8)
Chain of UniProt Q6P4A8 (Q6P4A8 whole entry, looked up): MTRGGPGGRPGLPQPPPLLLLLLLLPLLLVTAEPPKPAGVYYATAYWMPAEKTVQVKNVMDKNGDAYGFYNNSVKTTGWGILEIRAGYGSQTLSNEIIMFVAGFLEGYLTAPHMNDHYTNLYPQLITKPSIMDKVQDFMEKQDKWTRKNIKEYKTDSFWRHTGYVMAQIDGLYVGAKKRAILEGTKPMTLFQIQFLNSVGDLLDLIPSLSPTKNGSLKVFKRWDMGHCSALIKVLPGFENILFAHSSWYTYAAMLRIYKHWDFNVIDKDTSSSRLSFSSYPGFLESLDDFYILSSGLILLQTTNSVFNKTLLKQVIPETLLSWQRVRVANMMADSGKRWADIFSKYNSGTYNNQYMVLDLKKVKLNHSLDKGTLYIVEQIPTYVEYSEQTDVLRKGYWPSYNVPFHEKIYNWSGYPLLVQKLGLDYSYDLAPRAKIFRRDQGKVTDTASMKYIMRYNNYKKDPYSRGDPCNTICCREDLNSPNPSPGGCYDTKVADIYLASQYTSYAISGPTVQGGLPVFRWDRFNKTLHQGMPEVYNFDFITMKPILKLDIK
inactive: [1] -0.01 | [2] -0.082 | [3] 0.009 | [4] -0.032 | [5] 0.01 | [6] 0.011 | [7] -0.005 | [8] -0.032 | [9] -0.007 | [10] 0.016 | [11] -0.143 | [12] 0 | [13] 0.021 | [14] -0.029 | [15] -0.063 | [16] -0.035 | [17] 0.041 | [18] 0.081 | [19] 0.038 | [20] 0.052

PSMD13 (UniProt Q9UNM6)
Chain of UniProt Q9UNM6 (Q9UNM6 whole entry, looked up): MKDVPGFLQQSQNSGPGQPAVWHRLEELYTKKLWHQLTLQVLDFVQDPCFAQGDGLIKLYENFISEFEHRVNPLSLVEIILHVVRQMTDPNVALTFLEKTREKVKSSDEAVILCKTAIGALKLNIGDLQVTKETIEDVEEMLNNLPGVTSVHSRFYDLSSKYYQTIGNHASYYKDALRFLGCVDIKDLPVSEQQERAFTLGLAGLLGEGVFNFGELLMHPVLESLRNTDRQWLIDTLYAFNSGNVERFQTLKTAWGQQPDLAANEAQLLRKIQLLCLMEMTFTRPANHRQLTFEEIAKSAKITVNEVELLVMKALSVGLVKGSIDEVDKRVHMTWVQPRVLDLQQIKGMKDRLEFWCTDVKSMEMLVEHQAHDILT
inactive: [1] 0.048 | [2] 0.008 | [3] -0.012 | [4] 0.092 | [5] -0.028 | [6] -0.016 | [7] 0.062 | [8] 0.052 | [9] 0.026 | [10] -0.008 | [11] 0.126 | [12] 0.003 | [13] -0.002 | [14] 0.082 | [15] 0.023 | [16] -0.018 | [17] -0.114 | [18] -0.008 | [19] 0.095 | [20] -0.019

PSME4 (UniProt Q14997)
inactive: [1] 0.036 | [2] -0.161 | [3] 0.013 | [4] 0.052 | [5] 0.02 | [6] -0.082 | [7] -0.078 | [8] 0.093 | [9] 0.045 | [10] -0.09 | [11] 0.069 | [12] 0.141 | [13] -0.057 | [14] 0.016 | [15] -0.084 | [16] -0.098 | [17] 0.015 | [18] -0.006 | [19] -0.036 | [20] 0.052

PRIM1 (UniProt P49642)
Chain of UniProt P49642 (P49642 whole entry, looked up): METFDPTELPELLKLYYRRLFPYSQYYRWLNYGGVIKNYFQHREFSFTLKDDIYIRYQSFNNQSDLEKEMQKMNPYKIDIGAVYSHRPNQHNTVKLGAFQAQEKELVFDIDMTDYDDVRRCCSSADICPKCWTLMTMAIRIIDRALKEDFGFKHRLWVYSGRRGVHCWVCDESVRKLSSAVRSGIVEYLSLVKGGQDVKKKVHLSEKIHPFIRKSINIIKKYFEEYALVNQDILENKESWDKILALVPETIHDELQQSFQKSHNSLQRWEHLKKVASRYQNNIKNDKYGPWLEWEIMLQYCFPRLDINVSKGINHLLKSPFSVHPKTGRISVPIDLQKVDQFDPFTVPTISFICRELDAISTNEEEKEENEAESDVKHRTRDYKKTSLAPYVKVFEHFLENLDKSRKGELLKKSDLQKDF
inactive: [1] 0.051 | [2] -0.066 | [3] 0.039 | [4] 0.086 | [5] -0.011 | [6] -0.131 | [7] 0.001 | [8] 0.102 | [9] 0.007 | [10] -0.082 | [11] 0.046 | [12] 0.01 | [13] -0.034 | [14] -0.055 | [15] -0.161 | [16] -0.009 | [17] -0.033 | [18] 0.009 | [19] -0.073 | [20] 0.06

PHF5A (UniProt Q7RTV0)
Chain of UniProt Q7RTV0 (Q7RTV0 whole entry, looked up): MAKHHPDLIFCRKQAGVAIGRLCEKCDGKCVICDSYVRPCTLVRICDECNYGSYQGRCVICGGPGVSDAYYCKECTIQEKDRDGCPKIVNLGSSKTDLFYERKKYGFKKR
inactive: [1] 0.013 | [2] 0.074 | [3] -0.061 | [4] -0.072 | [5] 0 | [6] -0.009 | [7] 0.043 | [8] -0.031 | [9] -0.093 | [10] 0.094 | [11] -0.097 | [12] -0.047 | [13] -0.018 | [14] 0.012 | [15] 0.102 | [16] 0.086 | [17] -0.031 | [18] 0.03 | [19] 0.031 | [20] -0.025

PITRM1 isoform 2 (UniProt Q5JRX3)
Chain of UniProt Q5JRX3 (Q5JRX3 whole entry, looked up): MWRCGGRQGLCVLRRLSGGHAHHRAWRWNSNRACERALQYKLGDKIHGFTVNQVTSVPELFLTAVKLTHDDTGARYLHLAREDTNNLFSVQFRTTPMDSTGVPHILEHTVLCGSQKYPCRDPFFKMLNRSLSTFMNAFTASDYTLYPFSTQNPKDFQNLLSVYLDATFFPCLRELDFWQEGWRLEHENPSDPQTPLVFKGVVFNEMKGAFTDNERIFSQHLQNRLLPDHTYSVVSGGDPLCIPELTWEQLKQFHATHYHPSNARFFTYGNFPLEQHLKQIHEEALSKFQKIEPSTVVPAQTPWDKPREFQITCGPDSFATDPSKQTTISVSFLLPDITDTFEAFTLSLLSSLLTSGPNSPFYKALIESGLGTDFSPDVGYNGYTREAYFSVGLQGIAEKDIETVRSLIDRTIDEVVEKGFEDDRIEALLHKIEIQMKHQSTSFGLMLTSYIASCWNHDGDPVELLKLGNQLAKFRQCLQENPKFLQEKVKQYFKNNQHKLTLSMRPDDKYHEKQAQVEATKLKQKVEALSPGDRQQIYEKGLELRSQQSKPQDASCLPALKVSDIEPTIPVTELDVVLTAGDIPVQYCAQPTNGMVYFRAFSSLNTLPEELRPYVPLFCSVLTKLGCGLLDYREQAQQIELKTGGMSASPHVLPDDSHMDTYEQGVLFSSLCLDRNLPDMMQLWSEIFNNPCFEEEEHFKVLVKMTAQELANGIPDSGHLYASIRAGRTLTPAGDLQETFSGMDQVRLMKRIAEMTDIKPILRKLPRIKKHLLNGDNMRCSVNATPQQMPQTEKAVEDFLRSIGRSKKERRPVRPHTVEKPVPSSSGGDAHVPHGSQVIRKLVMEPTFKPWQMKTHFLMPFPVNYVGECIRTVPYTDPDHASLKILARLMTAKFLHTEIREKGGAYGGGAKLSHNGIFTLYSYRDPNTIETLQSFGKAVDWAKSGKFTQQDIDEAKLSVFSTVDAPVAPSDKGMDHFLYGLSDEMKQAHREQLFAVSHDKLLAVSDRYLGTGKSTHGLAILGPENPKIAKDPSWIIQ
inactive: [1] -0.042 | [2] 0.01 | [3] 0.094 | [4] -0.023 | [5] 0.072 | [6] 0.038 | [7] -0.029 | [8] 0 | [9] -0.014 | [11] -0.052 | [12] -0.039 | [13] -0.108 | [14] 0.01 | [15] -0.132 | [16] -0.088 | [17] 0.119 | [18] -0.004 | [19] 0.003 | [20] 0.005
active: [10] -0.38

PRMT3 (UniProt O60678)
Chain of UniProt O60678 (O60678 whole entry, looked up): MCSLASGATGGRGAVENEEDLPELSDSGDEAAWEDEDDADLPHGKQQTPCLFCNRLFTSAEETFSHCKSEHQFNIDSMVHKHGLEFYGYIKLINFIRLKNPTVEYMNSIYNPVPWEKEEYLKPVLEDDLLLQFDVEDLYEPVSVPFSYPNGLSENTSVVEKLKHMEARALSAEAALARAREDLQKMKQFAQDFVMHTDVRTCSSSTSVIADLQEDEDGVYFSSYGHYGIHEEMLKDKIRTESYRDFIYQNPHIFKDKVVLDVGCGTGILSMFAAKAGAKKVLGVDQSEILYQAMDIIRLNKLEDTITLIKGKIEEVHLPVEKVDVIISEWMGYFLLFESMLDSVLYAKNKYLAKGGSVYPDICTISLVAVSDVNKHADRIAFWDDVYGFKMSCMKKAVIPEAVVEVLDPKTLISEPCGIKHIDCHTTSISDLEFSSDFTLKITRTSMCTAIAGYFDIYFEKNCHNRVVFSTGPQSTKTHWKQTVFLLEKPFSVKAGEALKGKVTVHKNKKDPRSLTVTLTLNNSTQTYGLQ
inactive: [1] -0.067 | [2] -0.137 | [3] -0.002 | [4] -0.058 | [5] -0.028 | [6] -0.156 | [7] 0.002 | [8] 0.111 | [9] -0.037 | [10] -0.02 | [11] 0.048 | [12] 0.034 | [13] -0.155 | [14] 0.011 | [15] -0.153 | [16] -0.02 | [17] -0.044 | [18] -0.004 | [19] -0.126 | [20] 0.081

POLR1A (UniProt O95602)
inactive: [1] 0.076 | [2] -0.017 | [3] -0.116 | [4] 0.125 | [5] 0.111 | [6] -0.03 | [7] -0.145 | [8] 0.08 | [9] 0.141 | [10] -0.151 | [11] -0.11 | [12] 0.004 | [13] -0.051 | [14] 0.046 | [15] 0.046 | [16] -0.003 | [17] -0.16 | [18] -0.057 | [19] 0.019 | [20] 0.069

PDCD6 (UniProt O75340)
Chain of UniProt O75340 (O75340 whole entry, looked up): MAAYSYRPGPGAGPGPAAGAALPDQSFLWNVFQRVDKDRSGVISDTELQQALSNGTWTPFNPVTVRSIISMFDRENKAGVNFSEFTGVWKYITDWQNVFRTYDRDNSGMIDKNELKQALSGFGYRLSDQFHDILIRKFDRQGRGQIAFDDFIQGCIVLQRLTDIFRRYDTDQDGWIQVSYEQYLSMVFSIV
inactive: [1] 0.029 | [2] -0.047 | [3] 0.051 | [4] -0.021 | [5] 0.03 | [6] -0.056 | [7] 0.05 | [8] 0.038 | [9] 0.002 | [10] -0.045 | [11] -0.11 | [12] -0.005 | [13] -0.071 | [14] 0.042 | [15] -0.021 | [16] -0.026 | [17] 0.027 | [18] 0.022 | [19] -0.034 | [20] 0.009

PLK1 (UniProt P53350)
Chain of UniProt P53350 (P53350 whole entry, looked up): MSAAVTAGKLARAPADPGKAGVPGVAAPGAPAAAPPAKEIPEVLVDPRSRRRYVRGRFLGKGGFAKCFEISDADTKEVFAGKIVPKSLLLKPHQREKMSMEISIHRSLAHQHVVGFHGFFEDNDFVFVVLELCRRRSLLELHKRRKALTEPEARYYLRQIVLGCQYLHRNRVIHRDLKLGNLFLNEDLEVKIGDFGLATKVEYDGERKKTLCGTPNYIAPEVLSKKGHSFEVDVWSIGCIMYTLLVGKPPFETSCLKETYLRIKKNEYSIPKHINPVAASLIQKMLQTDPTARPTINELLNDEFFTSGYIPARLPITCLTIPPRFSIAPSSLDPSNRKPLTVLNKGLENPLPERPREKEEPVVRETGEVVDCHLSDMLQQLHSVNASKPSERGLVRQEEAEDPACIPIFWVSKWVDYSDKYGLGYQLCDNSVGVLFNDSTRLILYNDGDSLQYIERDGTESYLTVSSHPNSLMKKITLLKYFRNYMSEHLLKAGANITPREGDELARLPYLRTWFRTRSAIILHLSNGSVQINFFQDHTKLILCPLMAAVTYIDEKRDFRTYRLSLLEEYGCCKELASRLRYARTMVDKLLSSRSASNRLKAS
inactive: [1] -0.113 | [2] -0.105 | [3] -0.194 | [4] 0.031 | [5] 0.012 | [6] 0.095 | [7] 0.037 | [8] -0.1 | [9] 0.032 | [10] 0.01 | [11] -0.048 | [12] 0.003 | [13] -0.062 | [15] -0.125 | [16] 0.152 | [17] 0.006 | [18] -0.013 | [19] 0.019 | [20] 0.003
active: [14] -1.37

PRKAR2B (UniProt P31323)
Chain of UniProt P31323 (P31323 whole entry, looked up): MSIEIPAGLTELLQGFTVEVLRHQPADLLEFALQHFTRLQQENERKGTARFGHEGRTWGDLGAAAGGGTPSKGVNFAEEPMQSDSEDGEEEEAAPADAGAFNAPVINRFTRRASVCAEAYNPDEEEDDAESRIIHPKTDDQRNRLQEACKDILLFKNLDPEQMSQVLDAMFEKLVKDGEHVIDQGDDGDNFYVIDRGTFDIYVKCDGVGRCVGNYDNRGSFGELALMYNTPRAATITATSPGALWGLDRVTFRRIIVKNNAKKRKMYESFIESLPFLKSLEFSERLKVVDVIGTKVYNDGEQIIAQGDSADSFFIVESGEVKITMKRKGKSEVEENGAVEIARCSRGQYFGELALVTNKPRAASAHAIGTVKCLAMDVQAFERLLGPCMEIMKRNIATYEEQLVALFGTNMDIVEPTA
active: [14] -1.23
inactive: [1] -0.026 | [2] -0.108 | [3] -0.067 | [4] -0.136 | [5] 0.007 | [6] -0.271 | [7] 0.026 | [8] 0.112 | [9] 0.073 | [10] -0.001 | [11] -0.022 | [12] 0.133 | [13] 0.012 | [15] -0.078 | [16] -0.16 | [17] 0.022 | [18] -0.07 | [19] -0.103 | [20] 0.189
